Experiments:
[1] = target: T1, Aspartate--tRNA(Asp/Asn) ligase (Mycobacterium tuberculosis (strain ATCC 25618 / H37Rv)) (UniProt P9WFW3); experiment: Assay for Asp RNA synthetase-1 from Mycobacterium tuberculosis; format: functional; design: scale not given: direction of the effect not stated beside the values; conditions: 30 µM; further: in the data most compounds retested in dose-response had high values
T1 sequence (whole entry): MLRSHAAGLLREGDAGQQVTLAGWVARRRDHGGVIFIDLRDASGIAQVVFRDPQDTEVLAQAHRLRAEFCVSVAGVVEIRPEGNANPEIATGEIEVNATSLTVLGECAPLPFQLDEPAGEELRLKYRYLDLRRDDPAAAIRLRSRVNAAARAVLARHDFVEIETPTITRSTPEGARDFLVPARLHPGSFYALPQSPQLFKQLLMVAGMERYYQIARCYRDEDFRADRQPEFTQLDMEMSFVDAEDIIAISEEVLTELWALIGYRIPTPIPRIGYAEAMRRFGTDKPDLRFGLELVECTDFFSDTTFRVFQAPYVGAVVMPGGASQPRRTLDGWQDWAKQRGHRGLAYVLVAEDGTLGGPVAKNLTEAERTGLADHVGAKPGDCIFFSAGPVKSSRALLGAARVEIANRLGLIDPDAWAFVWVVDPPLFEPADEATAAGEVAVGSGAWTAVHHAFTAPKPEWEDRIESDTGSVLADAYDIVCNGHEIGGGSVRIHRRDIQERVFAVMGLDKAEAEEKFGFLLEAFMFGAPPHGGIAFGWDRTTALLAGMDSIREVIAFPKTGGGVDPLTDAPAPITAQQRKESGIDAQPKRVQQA

[2] = target: Shiga toxin 2 (Escherichia coli O157:H7) (UniProt P09385+P09386); experiment: E. coli 0.157:H7 Shiga Toxin SOP - stx2 screening assay; format: functional; design: scale not given: direction of the effect not stated beside the values; conditions: 30 µM

Row | Structure (SMILES) | Percent Effect [1] [%] | Percent Effect [2] [%]
1 | COc1c(C2CCCN2C(=O)c2cc(Cl)c[nH]2)c(C)nn1C (configuration not stated) | 0.802 | -13
2 | O=C(N1CCCC1)N1CCN(CC2CC2)c2ncccc2C1 | 3.25 | -4.59
3 | Cc1cc(C2CCCN2C(=O)c2cc3c(s2)CCC3)on1 (configuration not stated) | -0.678 | 5.77
4 | O=C(Nc1ccc(N2CCCC2)nc1)N1CCc2ccccc2C1 | 2.91 | -147
5 | COc1c(CNCc2ccc(CN(C)C)cc2)c(C(C)C)nn1C | 0.7 | 16.1
6 | COc1cccc(C(=O)NCCCN2CCc3ccccc3C2)c1OC | -2.13 | -9.33
7 | Cc1cc(-c2cnc(NC3CC3)nc2-c2ccc(C)o2)on1 | -2.52 | 0.454
8 | COCCN1CCc2cc(C(=O)N(C)C)c(NC(C)C)nc2CC1 | -1.31 | -20
9 | c1cnn(C2CN(Cc3nc(-c4ccsc4)no3)C2)c1 | -1.81 | 23
10 | COCc1nc(C(=O)N2CCCC(n3cccn3)C2)cs1 (configuration not stated) | -1.71 | -22.6
11 | CN(C)C(=O)CN1C[C@@H]2CC[C@H](C1)N(Cc1cccc(Cl)c1Cl)C2 | 0.661 | 1.27
12 | CC(O)CN1CCN(C(=O)c2ccc3c(c2)COC3)CC1 (configuration not stated) | -4.85 | -19.4
13 | CC(C)c1nc(C2CCCN2C(=O)c2nccnc2N)no1 (configuration not stated) | -5.36 | -16.2
14 | NC(=O)C1CCN(c2nc3nccc(-c4ccccn4)c3c(=O)[nH]2)CC1 | 1.02 | 2.69
15 | CCc1nc(C2CCCN2C(=O)CCc2cccs2)no1 (configuration not stated) | -0.641 | 24
16 | N#Cc1ccc(C(=O)N2CC[C@H]3[C@@H]2CCC(=O)N3c2cccnc2)cc1 | 2.4 | -9.02
17 | Cc1ccc(CS(=O)(=O)N2CC[C@H]3[C@H]2CCN3C)cc1 | -3.51 | -4.23
18 | COc1cccc2c1ccn2CCC(=O)NCCCC(=O)O | -1.42 | -21
19 | Cc1cc(S(=O)(=O)N2CCc3ccc(F)cc32)cc(C(=O)O)c1C | 2.1 | -5.86
20 | CC(C)c1nc2c(n1C)CCN(CC(=O)Nc1ccc(Cl)cn1)C2 | 3.34 | -0.161
21 | COc1ccc(C(=O)N2CCCC(C)C2)cc1F (configuration not stated) | 0.26 | 13.7
22 | CCN(CC)CC1CN(CCc2ccccc2)Cc2nccn2C1 (configuration not stated) | -4.79 | 4.72
23 | CC1CN(C(=O)c2ccn(-c3cccc(Cl)c3)n2)CCO1 (configuration not stated) | -3.19 | -15
24 | CCCOc1cc(CNC(=O)Nc2cccnc2N2CCCC2)ccn1 | 1.75 | -9.71
25 | CC(C)c1nnc2n1CCN(CC(=O)N1CCc3ccccc3C1)C2 | -3.72 | -17
26 | CC1CCCN(C(=O)c2csc(S(N)(=O)=O)c2)CC1 (configuration not stated) | 0.324 | -19.1

Row | Structure (SMILES) | Percent Effect [1] [%] | Percent Effect [2] [%]
27 | Cc1cc(C[C@@H]2COC[C@@H]2NC(=O)CN2CCCC2)on1 | 4.6 | -10.1
28 | CCN1CCO[C@]2(CCC[C@H]2COCc2csc(C)n2)C1 | -0.869 | 7.16
29 | Cc1ccc(CN2CCc3ncnc(-c4cccnc4)c3CC2)o1 | 4.98 | 9.48
30 | Cc1cnn(CCNCc2csc(-c3cccs3)n2)c1 | -6.55 | 19.3
31 | CC(Cn1cccn1)NC(=O)NCCc1ccc(Cl)s1 (configuration not stated) | 4.37 | -19.2
32 | Cc1cnc(N2CCC3(CCCN(c4ccc(C)nn4)C3)C2)nc1 (configuration not stated) | -0.547 | -25.4
33 | CCc1nccn1C1CCCN(C(=O)c2cn3cccnc3n2)C1 (configuration not stated) | -1.08 | 5.72
34 | COc1ccccc1C(=O)N1Cc2cc(C)ccc2OCC1CN(C)C (configuration not stated) | 1.89 | -7.43
35 | O=C(Cn1c(=O)n(Cc2ccco2)c2ncccc21)Nc1ccccn1 | 8.2 | 3.73
36 | Cc1ccc(Cn2ccc(NS(C)(=O)=O)n2)cc1 | 2.05 | -19.8
37 | Cc1cnn(CC2CCCCN2C(=O)c2cc(C(N)=O)cs2)c1 (configuration not stated) | -2.6 | 1.14
38 | COc1cccc(CN(C)C(=O)CSc2ccc3c(c2)OCCO3)c1 | 0.12 | 7.23
39 | CCOCCCNC(=O)c1nn(CC)cc1Cl | -5.87 | -47.7
40 | COCCO[C@H]1CCN(C(=O)C2CCOCC2)[C@H]1Cc1ccncc1 | 4.84 | -17.6
41 | Cc1ccccc1CN1CCC(NCC2CNc3ccnn3C2)CC1 (configuration not stated) | 0.127 | -38.1
42 | CCc1nc(CN(C(C)=O)C2CCN(Cc3cnc(C)cn3)C2)no1 (configuration not stated) | -0.742 | -16.6
43 | Cc1nn(C)c(N2CCOCC2)c1CNC1CCOc2ccccc21 (configuration not stated) | -2.83 | 9.33
44 | OCC1CCCCN1c1ccc(-c2nc(-c3ccccc3F)no2)cn1 (configuration not stated) | -6.87 | -36.1
45 | O=C(c1ccncc1)N1CCC(c2nc(O)cc(-c3cccnc3)n2)C1 (configuration not stated) | -1.81 | 4.42
46 | CC(C)N1CC(C(=O)NCc2ccnc(-n3cccn3)c2)CC1=O (configuration not stated) | -0.3 | -49.1
47 | CC1CCCCN1c1nc2c(c(=O)[nH]1)CCN(Cc1cccnc1)C2 (configuration not stated) | 1.98 | -8.32
48 | CC(C)C(=O)N1CCC2(CCCN(CCOc3ccccc3)C2)C1 (configuration not stated) | 2.32 | 10.8
49 | CCC(=O)N1CCN(C(=O)CCn2cccn2)CC1 | -2.56 | -8.34
50 | CS(=O)(=O)c1ccccc1C(=O)NCCCN1CCc2ccccc2C1 | -6.45 | -24.7
51 | O=C(c1cccnc1-n1cncn1)N1CCN(CC2CC2)CC1 | 0.524 | -1.68

Reference: ChEMBL document CHEMBL3988442, “University of Dundee, Small-Polar-MMV Screening Library” (2021)
